An excerpt weighted towards active compounds, which were near 8.1% of everything screened.
MITF inhib = MITF inhibition. AID 2240. TRPM1 promoter luciferase, luminescence, 24 h. inhibition, % (concentration not given with the values). 37,000 tested, 0.28% active; in the data active = inhibition above about 85%; inconclusive = no clear call, values can overlap the other calls; inactive = below about 68%;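 also: human melanocyte line stably carrying TRPM1 promoter luciferase reporter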
Shh pathway inh = Sonic Hedgehog pathway inhibition. inhibition, % (no concentration beside the values). 22,000 tested, 2.1% active. Shh-LIGHT2 Gli-luciferase reporter, 30 h;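 active = mean inhibition across valid replicates above about 65%, limit read from the data; inconclusive = mean under the limit, yet half or more replicates past it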;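 also: pathway switched on by Shh-conditioned medium diluted 1 in 25 in low serum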
PD-1 reverse act = activators reversing PD-1 mediated T-cell inhibition | primary human CD4 T cells, PD-L1 beads, CellTiter-Glo 96 h | activation, % (no concentration beside the values) | 29,000 tested, under 10 active; call rule not given here;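 also: 0% = median vehicle wells and 100% = positive control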
NOMO-1 viab = STK33 inhibitor candidate reducing NOMO-1 cell viability; NOMO-1 AML viability, CellTiter-Glo luminescence, 72 h; 37,000 tested, 7.5% active; AID 2330; inhibition, % (concentration not given with the values); in the data active = inhibition above about 80%; inconclusive = no clear call, values can overlap the other calls
* = called active by the depositor; ! = repeats disagree.

What do the screens show for `COC(=O)c1cc(N2C(=O)C3C4C=CC(C)(O4)C3C2=O)ccc1Cl` (stereo not given)?
MITF inhib: -2.0; Shh pathway inh: 23.0; PD-1 reverse act: -47.2; NOMO-1 viab: 113.0*

Results for C[C@@H]1CCCCO[C@H](CN(C)Cc2ccc(C(=O)Nc3ccccc3N)cc2)[C@@H](C)CN([C@H](C)CO)C(=O)c2cc(NS(=O)(=O)c3ccc(F)cc3)ccc2O1 ?
MITF inhib: -8.7; PD-1 reverse act: 0.4; NOMO-1 viab: 127.8*

Results for C[C@@H]1CN([C@H](C)CO)C(=O)c2cc(NC(=O)Nc3ccccc3)ccc2O[C@@H]1CN(C)Cc1ccncc1 ?
MITF inhib: -10.5; Shh pathway inh: -8.0; PD-1 reverse act: -0.2; NOMO-1 viab: -4.8

How did C[C@@H]1CN([C@H](C)CO)C(=O)Cc2cc(NC(=O)CCCCCC(=O)Nc3ccccc3N)ccc2O[C@@H]1CN(C)C do in these assays?
MITF inhib: -7.1; PD-1 reverse act: 1.5; NOMO-1 viab: 48.4

Results for C[C@H]1CN([C@@H](C)CO)C(=O)c2cc(NC(=O)Nc3ccc(F)cc3)ccc2O[C@H]1CN(C)Cc1ccc(C(=O)Nc2ccccc2N)cc1 ?
MITF inhib: 8.3; PD-1 reverse act: 0.1; NOMO-1 viab: inconclusive

Results for O=C1c2c(O)cc(O)cc2O[C@@H](c2ccc(O)cc2)[C@H]1[C@@H]1C(=O)c2c(O)cc(O)cc2O[C@H]1c1ccc(O)cc1 ?
MITF inhib: -5.4; Shh pathway inh: 72.1*; PD-1 reverse act: -17.9; NOMO-1 viab: 58.1

How did CS/C(Nc1cccc(Cl)c1Cl)=C(/C#N)C(=O)c1cccs1 do in these assays?
MITF inhib: -6.2; Shh pathway inh: -191.5; PD-1 reverse act: -0.4; NOMO-1 viab: 93.8*

What do the screens show for `CCC(C)CC(C)/C=C\C1OC2=C(C(=O)OC2(C)O)C(O)C1O` (stereo not given)?
MITF inhib: inconclusive; Shh pathway inh: inconclusive; PD-1 reverse act: -8.3; NOMO-1 viab: 108.1*

Results for C[C@@H]1CN([C@H](C)CO)C(=O)Cc2cc(NS(=O)(=O)c3ccc(F)cc3)ccc2O[C@@H]1CN(C)CC1CCCCC1 ?
MITF inhib: -2.3; Shh pathway inh: 3.9; PD-1 reverse act: -3.2; NOMO-1 viab: 14.2

Results for C=C1C(=O)O[C@H]2[C@H]1C[C@H](OC(=O)/C(C)=C\C)/C(C)=C\CC[C@@]1(C)O[C@@H]21 ?
MITF inhib: 32.9; Shh pathway inh: 5.2; PD-1 reverse act: -15.2; NOMO-1 viab: 120.9*

What do the screens show for `C[C@H]1CN([C@@H](C)CO)C(=O)c2cc(NC(=O)Nc3ccc(C(F)(F)F)cc3)ccc2O[C@H]1CN(C)Cc1ccc(C(F)(F)F)cc1`?
MITF inhib: 32.8; Shh pathway inh: -23.3; PD-1 reverse act: -0.5; NOMO-1 viab: 115.2*

How did COc1ccc2c(C)nc(Nc3nc(C)cc(=O)[nH]3)nc2c1 do in these assays?
MITF inhib: 35.3; PD-1 reverse act: -1.1; NOMO-1 viab: 116.9*

What do the screens show for `COC(=O)c1c(NC(=O)CN2C(=O)c3ccccc3C2=O)sc(C)c1-c1ccccc1`?
MITF inhib: -12.6; NOMO-1 viab: 5.0

What do the screens show for `C[C@@H]1CCCCO[C@@H](CN(C)Cc2ccc(C(F)(F)F)cc2)[C@@H](C)CN([C@H](C)CO)C(=O)c2cc(NC(=O)CCCCCC(=O)Nc3ccccc3N)ccc2O1`?
MITF inhib: 53.3; PD-1 reverse act: 0.9; NOMO-1 viab: 125.5*

Results for C[C@@H]1CN([C@@H](C)CO)C(=O)c2cccc(NS(=O)(=O)c3ccc(F)cc3)c2O[C@H]1CN(C)Cc1ccc(C(=O)Nc2ccccc2N)cc1 ?
MITF inhib: -2.2; PD-1 reverse act: -0.5; NOMO-1 viab: 45.3

Results for C[C@@H]1CCCCO[C@H](CN(C)Cc2ccc(C(=O)Nc3ccccc3N)cc2)[C@@H](C)CN([C@H](C)CO)C(=O)c2cc(NS(=O)(=O)c3ccc(Cl)cc3)ccc2O1 ?
MITF inhib: 40.8; PD-1 reverse act: 0.0; NOMO-1 viab: 126.6*

What do the screens show for `C[C@@H]1CN([C@@H](C)CO)C(=O)c2cccc(NC(=O)c3nc4ccccc4s3)c2O[C@@H]1CN(C)Cc1ccc(C(=O)Nc2ccccc2N)cc1`?
MITF inhib: 18.3; PD-1 reverse act: -5.6; NOMO-1 viab: 127.5*

How did CC1=NN(c2ccccc2)C(=O)C1C (stereo not given) do in these assays?
MITF inhib: -11.9; Shh pathway inh: -98.9; PD-1 reverse act: 1.7; NOMO-1 viab: 36.9

How did Clc1ccc(-c2nnc(SCC3CC3)o2)cc1 do in these assays?
MITF inhib: 36.1; Shh pathway inh: -116.5; PD-1 reverse act: -0.1; NOMO-1 viab: 14.9

What do the screens show for `COc1ccc(NC(=O)Nc2cccc3c2O[C@@H](CN(C)S(=O)(=O)c2ccc(F)cc2)[C@@H](C)CN([C@H](C)CO)C3=O)cc1`?
MITF inhib: -7.2; Shh pathway inh: -31.4; PD-1 reverse act: 0.8; NOMO-1 viab: -7.6

Results for C[C@@H]1CN([C@@H](C)CO)C(=O)c2cccc(NC(=O)NC3CCCCC3)c2O[C@@H]1CN(C)C(=O)Nc1ccc(C(F)(F)F)cc1 ?
MITF inhib: 9.7; Shh pathway inh: -6.8; PD-1 reverse act: -5.4; NOMO-1 viab: 94.5*

How did Cc1cc(N(CC(=O)Nc2cc(Cl)ccc2Cl)S(C)(=O)=O)ccc1Br do in these assays?
MITF inhib: 17.7; NOMO-1 viab: 4.8

Results for COc1cc(CSc2nnnn2-c2ccc(C)cc2C)cc(OC)c1OC ?
MITF inhib: 39.5; Shh pathway inh: inconclusive; PD-1 reverse act: 1.8; NOMO-1 viab: 46.3

What do the screens show for `C[C@@H]1CN([C@@H](C)CO)C(=O)c2cccc(NC(=O)NC3CCCCC3)c2O[C@@H]1CN(C)Cc1ccc(Oc2ccccc2)cc1`?
MITF inhib: 5.2; Shh pathway inh: 42.7; PD-1 reverse act: -5.5; NOMO-1 viab: 85.4*

How did COc1ccc(NC(=O)COc2ccc(Br)cc2C)c([N+](=O)[O-])c1 do in these assays?
MITF inhib: -0.2; PD-1 reverse act: -4.9; NOMO-1 viab: 33.3

What do the screens show for `COc1cc2nc3occc3c(OC)c2cc1OCC(O)C(C)(C)O` (stereo not given)?
MITF inhib: 6.3; Shh pathway inh: 5.4; PD-1 reverse act: 0.2; NOMO-1 viab: 11.1

How did Cc1ccc(S(=O)(=O)N(C)CC(=O)Nc2cccc(C#N)c2)cc1 do in these assays?
MITF inhib: -8.0; PD-1 reverse act: 1.2; NOMO-1 viab: -8.6

How did O=C(Cn1cc(C(=O)c2ccccc2F)c2ccccc21)Nc1ccccc1 do in these assays?
MITF inhib: 65.4; PD-1 reverse act: -1.5; NOMO-1 viab: 89.4*

Results for COc1cc(-c2cc(O)c(OC)c(OC)c2)cc(O)c1OC ?
MITF inhib: -12.9; Shh pathway inh: -27.9; PD-1 reverse act: -0.5; NOMO-1 viab: 6.3

What do the screens show for `COc1ccccc1C(=O)Nc1sc2c(c1C(=O)NCc1ccco1)CCCC2`?
MITF inhib: -5.7; PD-1 reverse act: 2.0; NOMO-1 viab: 91.1*

What do the screens show for `COc1ccc(N(CC(=O)Nc2cccc(Cl)c2Cl)S(C)(=O)=O)cc1OC`?
MITF inhib: -14.6; PD-1 reverse act: -0.4; NOMO-1 viab: 9.2

What do the screens show for `COc1ccc(C(=O)Oc2c(S(=O)(=O)c3ccccc3)c(C)nn2-c2ccccc2)cc1`?
MITF inhib: 4.3; PD-1 reverse act: -1.2; NOMO-1 viab: 116.2*
